Assay results published in the supplement of paper PMC3842684.

Key:
[1] = tested on: P. falciparum NF54-pfs16-GFP early (I-III) stage gametocytes; assay: relative % inhibition of viable gametocyte number; higher = more gametocytocidal; details: stage: early (I-III) gametocyte, incubation 72 h
Outline: (§1)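 Compound was tested in duplicate at 5 or 0.5 µM on magnet-isolated NF54 pfs16-GFP gametocytes, taken either early (I/IIa, day 2) or late (day 8) and plated at 10% parasitaemia, 0.1% haematocrit. Incubation ran 72 h at 37°C, 5% CO2, 5% O2, followed by overnight MitoTracker Red staining and confocal imaging. Relative inhibition, based on counts of elongated GFP objects with above-cut-off MitoTracker signal, was normalised to in-plate vehicle and positive-control wells.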

[2] = tested on: P. falciparum NF54-pfs16-GFP late (IV-V) stage gametocytes; assay: as above; details: stage: late (IV-V) gametocyte, incubation 72 h
Outline: as §1

| SMILES | relative % inhibition ([1]; 0.5 µM) | relative % inhibition ([1]; 5 µM) | relative % inhibition ([2]; 0.5 µM) | relative % inhibition ([2]; 5 µM) |
| --- | --- | --- | --- | --- |
| COc1ccccc1CNC(=O)CCn1c(=O)[nH]c2ccsc2c1=O | 16.9% | 2.5% | -0.5% | 0% |
| Cc1ccc(OCCCCCCNCCO)c(C)c1 | 2.04% | 30.1% | -16.2% | -15.5% |
| COc1ccc(C2Sc3ccccc3N=C3C2=C(O)c2ccccc23)cc1 (stereo not drawn) | 6.74% | 20.4% | 24% | 51.1% |
| Nc1ccc(-c2nc3cc(Cc4ccc5[nH]c(-c6ccc(N)cc6)nc5c4)ccc3[nH]2)cc1 | 14.7% | 100% | 14.6% | 85.1% |
| Cc1cc(Nc2cccc(F)c2)nc(NCc2ccccc2)n1 | 28.5% | 72.2% | 24.1% | 34.6% |
| O=C1c2ccccc2C2=Nc3ccccc3SC(c3cccc(F)c3)C12 (stereo not drawn) | 30.8% | 27.4% | 43.7% | 83.8% |
| CC(O)(c1ccc(Cl)cc1)C(CN1CCCCC1)c1ccccc1 (stereo not drawn) | 20% | 59.1% | 14% | 22.3% |
| C=C(C)CCC(C)N1CCC(N2CCC(C(=O)NCCc3ccccc3)CC2)CC1 (stereo not drawn) | -2.27% | 49.4% | -12.5% | -42.7% |
| COc1ccc(N2CCN(C(CNC(=O)C3CCCCC3)c3ccc4c(c3)OCO4)CC2)cc1 (stereo not drawn) | 22.8% | 8.98% | 35.1% | 50.7% |
| O=C(Nc1ccc(Cl)cc1C(=O)Nc1ccncc1)c1ccc(Cl)cc1Cl | 20.3% | 31.8% | -5.7% | -20.8% |
| CCOC(=O)c1c(C)n(-c2ccc(Cl)cc2)c2ccc(OC(=O)C=Cc3ccccc3)cc12 | 15.8% | 26.8% | 11.1% | 11.5% |
| O=C(c1ccccc1F)N(Cc1ccc(Cl)cc1)c1ccccn1 | -17.2% | -20.6% | 2.03% | 16.8% |
| CCOc1ccccc1CNC(=O)C1c2ccccc2C(=O)N(CC(C)C)C1c1cccs1 (stereo not drawn) | 6.2% | 54.1% | -4.49% | -12.6% |
| Cc1c(C)n(Cc2ccc(F)cc2)c2ccc(C(=O)NCc3ccco3)cc12 | 19.2% | -8.91% | 16.9% | 21.7% |
| COc1ccc2c(c1)OC(O)(C(F)(F)C(F)(F)F)CC2=O (stereo not drawn) | -12.9% | -4.42% | 8.91% | 10.1% |
| Cc1cc(NC(=O)c2cccc(C(F)(F)F)c2)n(-c2nc(-c3ccc4c(c3)OCO4)cs2)n1 | -23.4% | -25.9% | 18.8% | 10.5% |
| Cc1ccc(S(=O)(=O)c2c(COC(=O)c3cccc(C)c3)c(-c3ccccc3)nn2C)cc1 | -3.57% | 37.5% | 18.5% | 20.4% |
| COc1ccc(-c2nonc2NC(=O)c2cccc(Cl)c2)cc1OC | 31.7% | -10.8% | -17.2% | -2.96% |
| CCCCCC(=O)N1c2ccccc2N=C2CC(c3ccc(OC)c(OC)c3)CC(O)=C2C1c1ccc(C(F)(F)F)cc1 (stereo not drawn) | 50.6% | 76.3% | 32.8% | 60.6% |
| Cc1cc(N(C)C)nc(Nc2ccc(NC(=O)Nc3ccccc3)cc2)n1 | 24.5% | 8.02% | 24% | 1.55% |
| CN(C)CCCNCc1ccc(-c2ccc(F)c(Cl)c2)o1 | 32.7% | 99.5% | 7.27% | 20.8% |
| O=C(Nc1ccc(F)c(Cl)c1)Nc1ccc(Cl)c(Cl)c1 | 6.15% | 98.2% | 18.8% | 30.3% |
| CCOc1ccc(CCNC(=O)c2cccs2)cc1OCC | -1.74% | 30.1% | -6.65% | 16.1% |
| CCCCc1c(CCC)c(=N)c2ccccc2n1C | 16.2% | -5.38% | 18.3% | -17.8% |

| SMILES | relative % inhibition ([1]; 0.5 µM) | relative % inhibition ([1]; 5 µM) | relative % inhibition ([2]; 0.5 µM) | relative % inhibition ([2]; 5 µM) |
| --- | --- | --- | --- | --- |
| CC(C)(C)c1ccc(O)c(CNC2CCCCC2)c1 | 89.9% | 90.6% | 61.1% | 81% |
| Cc1ccc(C)c(-c2csc(Nc3ccc(C)c(C)c3)n2)c1 | 9.93% | -13.3% | 15.6% | 41.4% |
| Oc1ccccc1CN1CCC2(CCCN(Cc3ccccc3F)C2)C1 (stereo not drawn) | 32.5% | 93.8% | 34.9% | 61.2% |
| Cc1sc(NC(=O)c2ccco2)c(C(c2cccnc2)N2CCC(Cc3ccccc3)CC2)c1C (stereo not drawn) | -12.2% | 85.7% | 14.3% | 106% |
| CC(=O)c1sc(NC(=O)Nc2ccc(C)cc2C)nc1C | 30.3% | 63.7% | -2.19% | -29.6% |
| CCOc1c(Br)cc(C2C(C(=O)OC)=CN(C)C=C2C(=O)OC)cc1OC | 17.4% | 88.4% | -1.2% | 68.1% |
| CCN(CC)CCNc1ccnc2cc3ccccc3cc12 | 99.4% | 100% | 25.4% | 43.7% |
| CCOc1cccc2sc(N(Cc3cccnc3)C(=O)C3CCCCC3)nc12 | 16.6% | 53.7% | -9.86% | 11.9% |
| COc1ccc(C(=O)NC(c2ccccc2Cl)c2cc(Cl)c3cccnc3c2O)cc1 (stereo not drawn) | 5.42% | 49.4% | 18.6% | 38.6% |
| CC1CCCCN1CCCNC(=O)c1ccc2c(c1)sc1nc(-c3ccc(F)cc3)cn12 (stereo not drawn) | 21.3% | 88.1% | 23.2% | 17.8% |
| COc1ccc(C(=O)C(CCC(CNC(C)(C)C)C(=O)c2ccc(OC)cc2)CNC(C)(C)C)cc1 (stereo not drawn) | 62.7% | 94% | 10.9% | 104% |
| O=C(NC1CCN(Cc2ccccc2)CC1)c1cc2nc(-c3ccc(Cl)s3)cc(C(F)(F)F)n2n1 | 3.66% | -15.9% | 21.4% | 25% |
| COc1cc2c(cc1OC)C1=NNC(=O)C1=NC(C)(C)C2 | 71.5% | 88.6% | 100% | 98.5% |
| Cc1ccc(C(=O)c2oc3ccc4c(C)cc(=O)oc4c3c2C)cc1 | 8.47% | -0.0271% | 0.817% | 12% |
| CCN(CC)S(=O)(=O)c1ccc(-c2csc(Nc3ccc(C)c(C)c3)n2)cc1 | 28% | 31.5% | 42.2% | 42.2% |
| CCN(Cc1ccccc1)C1CCN(Cc2cc(Br)ccc2O)CC1 | 27.8% | 99% | 35.1% | 68.6% |
| Cc1ccc(Cn2c(N3CCC(C(=O)NCc4cccs4)CC3)nc3ccccc32)cc1 | 10.4% | 35.6% | 5.62% | 23.8% |
| Cc1cc(N2CCCC2)nc(Nc2ccc(NC(=O)CCc3ccccc3)cc2)n1 | 53.7% | 89.6% | 6.75% | 21% |
| CC1CC(C)CN(C(=O)c2ccc(Cl)cc2Cl)C1 (stereo not drawn) | -0.883% | -4.96% | 1.4% | 3.37% |
| Fc1ccc2[nH]c3c(NCCCN4CCOCC4)ncnc3c2c1 | 18.8% | 97.3% | -16.8% | 22.9% |
| CCCc1c(CC)c(=N)c2ccccc2n1C | 25.1% | 19.6% | 7.6% | -7.96% |
| COc1ccc(NC(=O)C2c3ccccc3C(=O)N(CC(C)C)C2c2cccs2)cc1Cl (stereo not drawn) | 42.8% | 90.9% | 54.9% | 66% |
| COc1ccc(NC(=O)C2c3ccccc3C(=O)N(CC(C)C)C2c2cccs2)cc1 (stereo not drawn) | 52.4% | 102% | 25.7% | 52.6% |
| c1ccc(C2=Nc3ccccc3N=C(c3ccccc3)c3ccccc32)cc1 | 35.8% | 101% | 15.2% | 47.2% |

| SMILES | relative % inhibition ([1]; 0.5 µM) | relative % inhibition ([1]; 5 µM) | relative % inhibition ([2]; 0.5 µM) | relative % inhibition ([2]; 5 µM) |
| --- | --- | --- | --- | --- |
| Nc1nc(Nc2cccc(F)c2)nc2ccccc12 | 5.49% | -3.66% | 15.1% | 2.78% |
| CC(=O)Nc1nnc(SCc2c(C)cc(C(C)(C)C)cc2C)s1 | 13.5% | 19.8% | -4.86% | 60.7% |
| CCOC(=O)c1cnc2ccc(CC)cc2c1O | -8.43% | 42.6% | 73.6% | 79.8% |
| c1ccc2cc3c(Nc4ccc(N5CCOCC5)cc4)ccnc3cc2c1 | -11.9% | 12.3% | 9.42% | 36.1% |
| O=c1nc(C=Cc2ccc(Cl)cc2)oc2ccccc12 | 10.5% | -14.5% | 7.96% | 19.3% |
| CC1CCN(Cc2c(O)ccc3cc(-c4nc5ccccc5s4)c(=O)oc23)CC1 | 2.97% | 94.7% | 18.2% | 18.4% |
| CC1(c2ccccc2)Nc2ccccc2-c2nc3ccccc3n21 (stereo not drawn) | 1.27% | 32.3% | 46.2% | 46.6% |
| COc1ccc2sc(N(Cc3cccnc3)C(=O)c3ccc(C#N)cc3)nc2c1 | 9.23% | 7.65% | -14.5% | 8.48% |
| CCN(CC)CCn1c(=N)n(CC(O)c2ccc(Cl)c(Cl)c2)c2ccccc21 (stereo not drawn) | 32.2% | 61.8% | 19.3% | 89.4% |
| CCCCCn1c(=N)n(CC(O)COc2cccc(C)c2)c2ccccc21 (stereo not drawn) | 37.7% | 74.5% | -3.63% | 56% |
| N=c1n(CCN2CCCCC2)c2ccccc2n1CC(O)c1cccc(Br)c1 (stereo not drawn) | 6.75% | 94.5% | 25.5% | 55.6% |
| CCOc1ccc(N2C(N)=NC(N)=NC2(C)C)cc1 | 3.66% | -20.1% | -17.5% | -10.7% |
| CCOc1ccc(Nc2c3ccccc3nc3ccccc23)cc1 | -20.8% | 84% | 8.64% | 20.9% |
| Cc1ccnc(NC(c2cccc(OCc3ccccc3)c2)c2ccc3cccnc3c2O)c1 (stereo not drawn) | 14.9% | 96.4% | 9.51% | 57.2% |
| COc1ccc(CCNC(=O)c2cc(S(=O)(=O)N3CC(C)CC(C)C3)ccc2Sc2ccc(F)cc2)cc1OC (stereo not drawn) | 10.1% | -11.3% | 17.9% | 20.1% |
| O=C(NCCCN1CCC(N2CCCCC2)CC1)C1=Cc2cc(Br)ccc2OC1 | 42.8% | 102% | -12.5% | 19.4% |
| Cc1ccc(N2C(=O)C3C(C2=O)C2(c4ccccc4)C(=O)C3(c3ccccc3)C(c3ccccc3)=C2c2ccccc2)cc1 (stereo not drawn) | 20.5% | 53.3% | 45.4% | 58.1% |
| CCCCC(O)(c1ccc(Cl)cc1)C(CN1CCOCC1)c1ccc(Cl)cc1 (stereo not drawn) | 10.8% | 92.5% | -3.8% | 40.8% |
| CCOc1ccccc1NC(=O)CN1CCN(C(=O)c2ccco2)CC1 | 11.3% | 9% | -18.2% | -2.45% |
| COc1ccc(-c2cc3c(nn2)-c2ccccc2C3=O)cc1 | -10.8% | 81.1% | 87.4% | 96.1% |
| Cn1c(=O)n(C)c2cc(CNCCNc3ccnc4cc(Cl)ccc34)ccc21 | 86.6% | 29.6% | 37.6% | 90.2% |
| CCC(c1ccccc1)c1nn2c(-c3cccs3)nnc2s1 (stereo not drawn) | -3.13% | -13.5% | 8.5% | 12.4% |
| CC(C)(C)C(=O)Nc1ccc(C(=O)Nc2cccc(-c3nc4ccccc4[nH]3)c2)cc1 | 7.02% | 15.3% | 3.45% | 17.3% |
| COc1ccccc1CNC(=O)CCn1c(=O)[nH]c2ccccc2c1=O | 27.4% | 28.5% | -5.22% | 2.14% |
